# Test results: PubChem BioAssay (NCI)
# The panel holds about 79,000 compounds, 15% with a hit somewhere; the sample as a whole holds those more often. Unmarked numbers belong to inactive results. Activity calls are given as the source filed them. Rule as the data show it: active = growth inhibition above about 70%; inactive = the rest.
# Key:
# [1] = NCI Yeast Anticancer Drug Screen. Data for the rad52 strain (AID 147);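 also: 0% = growth of vehicle-treated control cultures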; conditions: S. cerevisiae rad52 mutant growth inhibition, active compounds read high
# How it was run: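 Read-out: growth inhibition versus vehicle-treated controls. Cells were a DNA repair-deficient yeast strain treated with compounds.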
# [2] = NCI Yeast Anticancer Drug Screen. Data for the wt1 strain (AID 149);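 also: 0% = growth of vehicle-treated wt1 cultures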; conditions: S. cerevisiae wt1 strain (SPY 50644) growth inhibition, active compounds read high
# How it was run: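 Measured: growth of wt1 yeast under compound versus vehicle treatment, reported as inhibition.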
# [3] = NCI Yeast Anticancer Drug Screen. Data for the rad50EPP+ strain (AID 151);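 also: 0% = growth of vehicle-treated control cultures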; conditions: S. cerevisiae rad50 mutant strain, active compounds read high
# How it was run: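 Growth inhibition read against vehicle controls in rad50EPP+ yeast, a strain altered in DNA damage repair, after compound exposure.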
# [4] = NCI Yeast Anticancer Drug Screen. Data for the mgt1 strain (AID 153); conditions: S. cerevisiae mgt1 mutant growth inhibition, active compounds read high
# How it was run: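 mgt1 yeast grown with test compound; read-out is growth inhibition versus vehicle-treated cultures.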
# [5] = NCI Yeast Anticancer Drug Screen. Data for the rad50 strain (AID 155);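 also: 0% = growth of vehicle-only cultures of the same strain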; conditions: S. cerevisiae rad50 strain growth inhibition, active compounds read high
# How it was run: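 Growth of the mutant yeast was measured after compound exposure and referenced to vehicle-treated cultures.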
# [6] = NCI Yeast Anticancer Drug Screen. Data for the mec2-1 strain (AID 157); conditions: S. cerevisiae mec2-1 strain, active compounds read high
# How it was run: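 Yeast mec2-1 mutant treated with compound. Readout: growth inhibition vs vehicle controls.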
# [7] = NCI Yeast Anticancer Drug Screen. Data for the rad14 strain (AID 159);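 also: 0% = growth of vehicle-treated control cultures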; conditions: S. cerevisiae rad14 strain growth inhibition, active compounds read high
# How it was run: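 Here, inhibition of yeast growth was measured after compound exposure, using a strain with a genetic defect in DNA damage repair and vehicle-treated cultures as the reference.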
# [8] = NCI Yeast Anticancer Drug Screen. Data for the sgs1 mgt1 strain (AID 161);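 also: 0% = growth of cultures given vehicle only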; conditions: S. cerevisiae sgs1 mgt1 strain, active compounds read high
# How it was run: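 Inhibition of yeast growth, normalised to vehicle-treated controls, is reported for a strain bearing genetic alterations in DNA damage repair.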
# [9] = NCI Yeast Anticancer Drug Screen. Data for the cln2 rad14 strain (AID 165);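 also: 0% = growth equal to vehicle treated cultures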; conditions: S. cerevisiae cln2 rad14 strain, active compounds read high
# How it was run: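 cln2 rad14 yeast strain; compound exposure; growth inhibition read vs vehicle controls.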
# [10] = NCI Yeast Anticancer Drug Screen. Data for the bub3 strain (AID 167); conditions: S. cerevisiae bub3 mutant strain, active compounds read high
# How it was run: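 Whole-cell yeast assay. The mutant strain was incubated with compounds, and growth inhibition was determined by comparison with vehicle-treated cells.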
# [11] = NCI Yeast Anticancer Drug Screen. Data for the wt2 strain (AID 169);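 also: 0% = growth of vehicle-treated yeast cultures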; conditions: S. cerevisiae wt2 strain growth inhibition, active compounds read high
# How it was run: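 Read-out: growth inhibition versus vehicle-treated control cultures after compound exposure of the yeast strain.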
# [12] = NCI Yeast Anticancer Drug Screen. Data for the mlh1 strain (AID 171);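 also: 0% = growth of vehicle-treated control cultures of the same strain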; conditions: S. cerevisiae mlh1 strain growth inhibition, active compounds read high
# How it was run: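 Read-out: growth inhibition versus vehicle controls. Strain: engineered yeast with a defined DNA repair or cell cycle defect, compound-treated.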
# [13] = NCI Yeast Anticancer Drug Screen. Data for the sgs1 strain (AID 173);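 also: 0% = growth of vehicle-only control cultures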; conditions: S. cerevisiae sgs1 mutant, active compounds read high
# How it was run: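 Read-out: yeast growth inhibition relative to vehicle controls, following compound exposure of a strain with a defined DNA repair/cell cycle alteration.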
# [14] = NCI Yeast Anticancer Drug Screen. Data for the mlh1 rad18 strain (AID 175); conditions: S. cerevisiae mlh1 rad18 strain growth inhibition, active compounds read high
# How it was run: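 Yeast w/ defined DNA-repair lesions; compound exposure; growth vs vehicle controls → % inhibition.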
# [15] = NCI Yeast Anticancer Drug Screen. Data for the rad18 strain (AID 177); conditions: S. cerevisiae rad18 mutant growth inhibition, active compounds read high
# How it was run: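 Readout: growth inhibition vs vehicle controls. Cells: genetically altered yeast strain, DNA repair defect.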
# [16] = at 5.0 µM (retest, dose inferred, filed as 0.5)
# [17] = at 50.0 µM (retest, dose inferred, filed as 5.0)
compound,measurement,setting,value
Clc1ccc(NCNC2Nc3ccccc3N2)cc1Cl,growth inhibition,[1]; at 1.2 µM,-1%
same,growth inhibition,[1]; at 3.7 µM,-1%
same,growth inhibition,[1]; at 11.0 µM,18%
same,growth inhibition,[1]; at 33.0 µM,97% (active)
same,growth inhibition,[1]; at 100.0 µM,98% (active)
same,growth inhibition,[2]; at 1.2 µM,2%
same,growth inhibition,[2]; at 3.7 µM,7%
same,growth inhibition,[2]; at 11.0 µM,8%
same,growth inhibition,[2]; at 33.0 µM,81% (active)
same,growth inhibition,[2]; at 100.0 µM,99% (active)
same,growth inhibition,[3]; at 1.2 µM,8%
same,growth inhibition,[3]; at 3.7 µM,16%
same,growth inhibition,[3]; at 11.0 µM,88% (active)
same,growth inhibition,[3]; at 33.0 µM,98% (active)
same,growth inhibition,[3]; at 100.0 µM,98% (active)
same,growth inhibition,[4]; at 1.2 µM,-4%
same,growth inhibition,[4]; at 3.7 µM,-3%
same,growth inhibition,[4]; at 11.0 µM,4%
same,growth inhibition,[4]; at 33.0 µM,85% (active)
same,growth inhibition,[4]; at 100.0 µM,99% (active)
same,growth inhibition,[5]; at 1.2 µM,-1%
same,growth inhibition,[5]; at 3.7 µM,-3%
same,growth inhibition,[5]; [16],4%
same,growth inhibition,[5]; at 11.0 µM,17%
same,growth inhibition,[5]; at 33.0 µM,93% (active)
same,growth inhibition,[5]; [17],99% (active)
same,growth inhibition,[5]; at 50.0 µM,25.6%
same,growth inhibition,[5]; at 100.0 µM,98% (active)
same,growth inhibition,[6]; at 1.2 µM,0%
same,growth inhibition,[6]; at 3.7 µM,5%
same,growth inhibition,[6]; [16],-6%
same,growth inhibition,[6]; at 11.0 µM,17%
same,growth inhibition,[6]; at 33.0 µM,93% (active)
same,growth inhibition,[6]; [17],99% (active)
same,growth inhibition,[6]; at 50.0 µM,9.15%
same,growth inhibition,[6]; at 100.0 µM,98% (active)
same,growth inhibition,[7]; at 1.2 µM,0%
same,growth inhibition,[7]; at 3.7 µM,3%
same,growth inhibition,[7]; at 11.0 µM,13%
same,growth inhibition,[7]; at 33.0 µM,96% (active)
same,growth inhibition,[7]; at 100.0 µM,99% (active)
same,growth inhibition,[8]; [16],18%
same,growth inhibition,[8]; [17],99% (active)
same,growth inhibition,[8]; at 50.0 µM,8.15%
same,growth inhibition,[9]; [16],20%
same,growth inhibition,[9]; [17],83% (active)
same,growth inhibition,[9]; at 50.0 µM,-9.7%
same,growth inhibition,[10]; at 1.2 µM,1%
same,growth inhibition,[10]; at 3.7 µM,-8%
same,growth inhibition,[10]; [16],26%
same,growth inhibition,[10]; at 11.0 µM,-2%
same,growth inhibition,[10]; at 33.0 µM,91% (active)
same,growth inhibition,[10]; [17],99% (active)
same,growth inhibition,[10]; at 50.0 µM,10.2%
same,growth inhibition,[10]; at 100.0 µM,99% (active)
same,growth inhibition,[11]; at 1.2 µM,-4%
same,growth inhibition,[11]; at 3.7 µM,-1%
same,growth inhibition,[11]; at 11.0 µM,9%
same,growth inhibition,[11]; at 33.0 µM,91% (active)
same,growth inhibition,[11]; at 100.0 µM,98% (active)
same,growth inhibition,[12]; at 1.2 µM,-2%
same,growth inhibition,[12]; at 3.7 µM,0%
same,growth inhibition,[12]; at 11.0 µM,13%
same,growth inhibition,[12]; at 33.0 µM,71% (active)
same,growth inhibition,[12]; at 100.0 µM,99% (active)
same,growth inhibition,[13]; at 1.2 µM,1%
same,growth inhibition,[13]; at 3.7 µM,5%
same,growth inhibition,[13]; at 11.0 µM,34%
same,growth inhibition,[13]; at 33.0 µM,92% (active)
same,growth inhibition,[13]; at 100.0 µM,99% (active)
same,growth inhibition,[14]; [16],55%
same,growth inhibition,[14]; [17],98% (active)
same,growth inhibition,[14]; at 50.0 µM,29.8%
same,growth inhibition,[15]; at 1.2 µM,27%
same,growth inhibition,[15]; at 3.7 µM,65%
same,growth inhibition,[15]; at 11.0 µM,92% (active)
same,growth inhibition,[15]; at 33.0 µM,96% (active)
same,growth inhibition,[15]; at 100.0 µM,98% (active)
